Compound activity (PubChem)
CHX counter: Cycloheximide Counterscreen for Small Molecule Inhibitors of Shiga Toxin | cell reporter, cycloheximide protein synthesis inhibition counterscreen | max response, % | 300,000 compounds, 12% hits; in the data active means max response mostly above about 13%, no sharp cut-off; inactive means mostly below about 14%; further: read at 38.3 µM for the half of the compounds with a filed dose
Marburg entry inh: qHTS for inhibitors of binding or entry into cells for Marburg Virus. Marburg virus pseudotyped entry inhibition, cell reporter. 300,000 compounds, 1.8% hits. Potency, µM (doses to about 37.8 µM), actives largely listed as inhibitors. AID 540276, 2011; calls by dose curve; tested in HEK293 cells
Pf growth 96h: Primary qHTS for delayed death inhibitors of the malarial parasite plastid, 96 hour incubation; P. falciparum luciferase reporter growth, 96 h; Potency, µM (series often up to 28.7 µM), actives largely listed as inhibitors; 320,000 compounds, 6.9% hits; AID 504834, 2011
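Parasite growth measured via integrated firefly luciferase reporter in P. falciparum. Infected erythrocytes at 2% hematocrit, 0.05% parasitemia final were treated 96 hours at 37 C under 5% CO2, and luminescence was read.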
Shiga inhibitor: A qHTS for Small Molecule Inhibitors of Shiga Toxin; Vero cells, Shiga toxin protein synthesis inhibition reporter; inhibition, % at 38.7 µM; 290,000 compounds, 9.2% hits; AID 2315, 2010; in the data active means inhibition mostly above about 28%, no sharp cut-off; inactive means mostly below about 43%
Pf growth 48h: Primary qHTS for delayed death inhibitors of the malarial parasite plastid, 48 hour incubation; Potency, µM (titrated, usually from 28.7 µM), most hits filed as inhibitors; 310,000 compounds, 5.9% hits; P. falciparum luciferase growth in erythrocytes, 48 h; AID 504832, 2011
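First compound was added to culture medium, then infected red cells at 0.1% parasitemia and 2% hematocrit (final). After incubation at 37 C under 5% CO2, luciferase detection reagent was dispensed and light output recorded.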
LASV entry inh: qHTS for Inhibitors of binding or entry into cells for Lassa Virus. Potency, µM (doses to about 37.9 µM), most hits filed as inhibitors. 300,000 compounds, 1.2% hits. Lassa virus pseudotype entry inhibition, cell reporter; calls by dose curve; tested in HEK293 cells; further: nearly all actives have a fitted effect of over 50% in size
A number is an active result; [ ] = dose if it differs, or a comment. Compounds with a hit are over-represented: about 19% of the library has one in this group of screens. Unless noted, the call rests on the fitted dose curve; in most records, active means well fitted inhibition curve with a large enough effect; inconclusive means small, poorly fitted or top-dose-only effect, or another doubt; inactive means no such curve, though single readings can be large or run the other way.

COc1ccccc1C(=O)NNC(=O)c1ccccc1[N+](=O)[O-] was read as CHX counter inactive, Marburg entry inh inactive, Pf growth 96h inconclusive, Shiga inhibitor inactive, Pf growth 48h inactive and LASV entry inh inactive.
Screening CCc1ccc2oc(-c3cccc(NC(=O)c4cc5ccccc5o4)c3)nc2c1 returned LASV entry inh inactive.
CCCCOc1ccc(CN2CCN(CCO)CC2)cc1 was read as CHX counter 29, Marburg entry inh inconclusive, Shiga inhibitor inactive, Pf growth 48h inactive and LASV entry inh inactive.
`N#CC(C#N)=C(Nc1ccc(F)cc1)SCc1cccc(Br)c1` gave CHX counter inactive, Marburg entry inh inconclusive, Pf growth 96h inconclusive, Shiga inhibitor inactive, Pf growth 48h inconclusive and LASV entry inh inconclusive.
N#C/C=C(/N)c1ccc(Br)cc1 was read as CHX counter inactive, Marburg entry inh inactive, Pf growth 96h 10.4µM, Shiga inhibitor inactive, Pf growth 48h 13.1µM and LASV entry inh inactive.
`Cc1nc(C)c(C(=O)OCC(=O)Nc2ccccc2SCC#N)s1` gave Marburg entry inh inactive, Pf growth 96h inactive, Pf growth 48h inactive and LASV entry inh inactive.
Screening Cc1nn(-c2ccccc2)c2sc(C(=O)NCCN3CCOCC3)cc12 returned CHX counter inactive, Marburg entry inh inconclusive, Pf growth 96h 3.7µM, Shiga inhibitor inactive, Pf growth 48h inconclusive and LASV entry inh inactive.
O=C(NC1(C(F)(F)F)NC(=O)N(CCc2ccccc2)C1=O)C1CC1 (centres undefined) was read as CHX counter inactive, Marburg entry inh inactive, Pf growth 96h inactive, Shiga inhibitor inactive, Pf growth 48h inactive and LASV entry inh inactive.
CNCc1ccccc1OCc1ccc(F)cc1 was read as CHX counter inactive, Marburg entry inh inconclusive, Pf growth 96h inactive, Shiga inhibitor inactive, Pf growth 48h inactive and LASV entry inh inconclusive.
Screening c1ccc(-n2ncc3c(NCc4ccccn4)ncnc32)cc1 returned CHX counter 30.3, Marburg entry inh inactive, Shiga inhibitor 73.6, Pf growth 48h inactive and LASV entry inh inactive.
`O=c1c2sc3ccccc3c2n(Cc2cccc(F)c2)c(=O)n1Cc1ccccc1` gave Marburg entry inh inactive and LASV entry inh inactive.
Screening Cc1cc(N/N=C/c2ccccc2O)c2ccccc2n1 returned CHX counter 26, Pf growth 96h inconclusive, Shiga inhibitor inactive and Pf growth 48h 0.52µM.
Screening COc1cccc2sc(Nc3nc(-c4cc5ccccc5oc4=O)cs3)nc12 returned CHX counter inactive, Marburg entry inh inactive, Pf growth 96h inactive, Shiga inhibitor inactive, Pf growth 48h inconclusive and LASV entry inh inconclusive.
For COc1ccc(C2=Nn3c(nnc3C3CCCCC3)SC2)cc1OC the results were CHX counter inactive, Marburg entry inh inconclusive, Pf growth 96h 4.65µM, Shiga inhibitor inactive and LASV entry inh inactive.
`Cc1[nH]c(=O)[nH]c(=O)c1S(=O)(=O)N1CCN(c2ccccc2F)CC1` gave CHX counter inactive, Marburg entry inh inactive, Pf growth 96h inactive, Shiga inhibitor inactive, Pf growth 48h inactive and LASV entry inh inactive.
COc1ccc(C(C)=O)cc1COC(=O)c1ccc(OCc2c(C)noc2C)cc1 was read as CHX counter inactive, Marburg entry inh inactive, Pf growth 96h 8.3µM, Shiga inhibitor inactive, Pf growth 48h inconclusive and LASV entry inh inactive.
`COc1ccc(/C=C/c2nc3cc(-c4ccccc4)ccc3o2)cc1O` gave CHX counter 97, Marburg entry inh inconclusive, Pf growth 96h inconclusive, Shiga inhibitor 100, Pf growth 48h inconclusive and LASV entry inh inconclusive.
`COc1cccc(-c2cn(C[C@H]3CC[C@@H]([C@@H]4CC[C@H](Cn5cc(-c6cccc(OC)c6)nn5)O4)O3)nn2)c1` gave CHX counter inactive, Pf growth 96h 7.38µM, Shiga inhibitor inactive and Pf growth 48h inconclusive.
`CC(C)c1ccc(C(=O)NN2C(=O)C3CCCCC3C2=O)cc1` (centres undefined) gave CHX counter 50, Marburg entry inh inactive, Pf growth 96h inactive, Shiga inhibitor 96, Pf growth 48h inactive and LASV entry inh inconclusive.
`O=C(CSc1cn(CC(=O)N2CCOCC2)c2ccccc12)N1CCOCC1` gave CHX counter inactive, Pf growth 96h inconclusive, Shiga inhibitor inactive and Pf growth 48h inactive.
Screening CCCC1CCc2c(c3ccccc3[nH]c2=O)O1 (centres undefined) returned CHX counter inactive, Marburg entry inh inactive, Shiga inhibitor inactive, Pf growth 48h inconclusive and LASV entry inh inactive.
